# Peg3 promoter = Peg3 promoter-driven luciferase inhibitors, primary screen, cell-based, HeLa, luciferase luminescence; HeLa PEG-Prom luciferase reporter, overnight; inhibition, % at 20 µM; 360,000 tested, 1.7% active;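 active = inhibition of at least 50% at 20 µM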
# EBV LMP1 NFkB = EBV LMP1-driven NF-kappaB luciferase reporter inhibitors, primary screen, cell-based, luminescence, single point. inhibition, % at 12.5 µM. LMP1-induced NF-kappaB luciferase reporter cells. AID 504558, 2011. 350,000 tested, 0.69% active; in the data active = inhibition above about 41%; inconclusive = no clear call, values can overlap the other calls
# Shn3 inh set2 = reduction of Shn3 3'UTR firefly luciferase signal, primary screen, Schnurri-3 inhibitor project, cell-based, Clone20 osteoblasts, set 2; 360,000 tested, 0.52% active; Clone20 osteoblast Shn3 3'UTR firefly luciferase, 24 h; AID 588674, 2011; inhibition, % at 12.5 µM;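 active = mean inhibition of at least 75% with every replicate also reaching 75%; inconclusive = mean inhibition at least 75% but some replicate below; inactive = mean inhibition below 75%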
# HIF-2a inh = HIF-2a reporter inhibitors, primary screen, luminescence, 786-0 RCC cells; 786-0 RCC cells HIF-2a reporter, luciferase luminescence, overnight; 360,000 tested, 0.72% active; inhibition, % at 18.8 µM;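 active = inhibition of the luminescence signal of 40% or more relative to plate controls, in a single-dose primary screen at 18.75 µM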
# TRPM1 prom inh = inhibitors of MITF-dependent TRPM1 promoter reporter, primary screen, cell-based, SK-MEL-5, single point, luciferase. inhibition, % at 12.5 µM. SK-MEL-5 TRPM1 promoter luciferase, 24 h. 330,000 tested, 0.83% active;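 active = mean inhibition across replicates of 60% or more, whatever share of single replicates reaches that level; inconclusive = some that reach 60%, reason not given; inactive = mean inhibition across replicates below 60%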
# PAX8 inh HTS = inhibitors of PAX8-driven TPO luciferase reporter, primary screen, RMG-I cells, single concentration | 360,000 tested, 1.2% active | SteadyGlo, 24 h | inhibition, % at 12.6 µM | AID 652154, 2013;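 active = mean replicate inhibition at least 60% with every replicate also reaching 60%; inconclusive = only one of the two criteria is met; inactive = mean below 60% and not all replicates reaching 60%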;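 also: luciferase light reporting Pax8 driven TPO promoter activity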
# Numbers stand for hits; . = inactive; ? = inconclusive; / = no result shown; ! = not confirmed by another sample. Compounds with a hit are over-represented: about 2.8% of the library has one in this group of screens.
SMILES,Peg3 promoter,EBV LMP1 NFkB,Shn3 inh set2,HIF-2a inh,TRPM1 prom inh,PAX8 inh HTS
COc1ccccc1N(C)S(=O)(=O)c1ccc(C(=O)Nc2cc(F)ccc2C)cc1,.,.,83,.,.,.
O=C(C[C@@H]1CC[C@H]2[C@@H](COC[C@H](O)CN2C(=O)Nc2ccc(F)cc2)O1)NCCCN1CCOCC1,/,/,/,/,/,.
COc1ccc(/C(C)=N/NC2=NCCN2)cc1Cl,.,.,.,.,.,.
C[C@H]1CN([C@@H](C)CO)C(=O)Cc2cc(NC(=O)Cc3ccccc3)ccc2O[C@@H]1CN(C)Cc1ccncc1,/,/,/,/,/,.
COc1ccc(S(=O)(=O)N(C)C[C@@H]2Oc3c(cccc3N(C)C)C(=O)N([C@H](C)CO)C[C@@H]2C)cc1,/,/,/,/,/,.
O=c1[nH]c2ccccc2cc1CN(Cc1cccnc1)S(=O)(=O)c1ccc(Cl)cc1,.,.,.,.,.,.
COC(=O)c1ccccc1NC(=O)C(C)c1ccc([N+](=O)[O-])cc1 (centres undefined),.,62,.,.,.,.
O=C(COC(=O)c1ccccc1)NCCCCc1ccccc1,.,.,.,.,/,.
CC(CCC(C)C(C)(C)C)[C@@H]1CC[C@H]2C3C[C@H](OS(O)(=S)=S)[C@H]4C[C@H](OS(O)(=S)=S)[C@@H](OS(O)(=S)=S)C[C@]4(C)[C@H]3CC[C@]12C (some centres undefined) (tested in a mixture with another compound),58.1,.,.,.,.,/
Cn1c(=O)n(CCc2ccccc2)c(=O)c2c1nc1n2CCCN1Cc1ccccc1,.,.,.,.,.,/
CCN(CC)C(=O)c1oc2ccc(S(=O)(=O)N3CCCCCC3)cc2c1C,.,.,.,.,.,/
CC(=O)Nc1cccc(-c2cn3ccccc3n2)c1,.,.,.,.,.,.
CCOC(=O)c1[nH]c2ccc(F)cc2c1NC(=O)CN1CCN(C/C=C/c2ccccc2)CC1,65,.,.,.,.,/
COc1ccccc1CN(C)C(=O)c1cc(C)nc2ccccc12,.,.,.,.,.,.
O=C(c1cn(Cc2ccccc2)nc1-c1cccnc1)N1CCN(Cc2c(F)cccc2Cl)CC1,.,.,.,.,.,.
COc1cccc(C(=O)N2C[C@@H]3[C@H](c4ccccc42)[C@H](CO)N3Cc2cccnc2)c1,/,/,/,/,/,.
C=CCNc1nc(Cl)ncc1F,.,.,.,.,.,/
CC(C)C[C@H]1CNC(=S)N1CC1CCCN1C[C@H](Cc1ccccc1)N1C[C@H](Cc2ccc(O)cc2)N(CC2CCCCC2)C1=S (some centres undefined),59,.,.,.,.,.
Cc1ccc(C(=O)Nc2nc(C(N)Cc3ccc(C(F)(F)F)cc3)cs2)cc1 (centres undefined),96,/,.,.,/,.
Cc1cc(NC(=O)CSc2nc3c(c(=O)n2CCc2ccccc2)SC(C)C3)no1 (centres undefined),.,77,.,.,.,.
C=CCN1C(=O)/C(=C/c2ccc(OC(C)=O)c(OCC)c2[N+](=O)[O-])SC1=S,.,.,.,.,.,100
O=C(CCN1C(=O)C2C3C=CC(C3)C2C1=O)N1CCN(c2ccccc2F)CC1 (centres undefined),.,.,.,.,.,/
O=[N+]([O-])c1cc(/C=N\O)ccc1Oc1ccc(F)cc1,.,65,.,.,.,.
C/C(=N\Nc1ncnc2sc(C)c(C)c12)c1ccccn1,84,84,89,.,67,.
COc1ccccc1CNC(=O)CCc1cn(C)c2ccccc12,.,74,.,.,.,.
SMILES,Peg3 promoter,EBV LMP1 NFkB,Shn3 inh set2,HIF-2a inh,TRPM1 prom inh,PAX8 inh HTS
Cc1noc(C)c1NC(=O)Nc1cccc2c1O[C@H](CN(C)S(=O)(=O)c1ccccc1)[C@H](C)CN([C@H](C)CO)C2=O,/,/,/,/,/,.
O=C(Nc1cccc2ncccc12)c1ccc([N+](=O)[O-])o1,51,.,.,.,.,.
COc1ccc2c3c(n(C)c2c1)[C@H](CO)N(C(=O)Cc1ccccc1)CC31CN(C)C1,/,/,/,/,/,.
Cc1ccc(NN2C(=O)C=C(c3ccccc3)C2=O)cc1,84.8,/,.,.,/,.
Cc1cccc(S(=O)(=O)N2CCCCN3[C@@H](CO)[C@H](c4ccc(C#CC(C)C)cc4)[C@@H]3C2)c1,/,/,/,/,/,.
Cc1ccc(/C=C2\SC(=S)N(CCCC(=O)Nc3cccnc3)C2=O)cc1,.,72,.,70,.,/
COc1ccc(NC(=O)Cn2nnc(-c3ccccc3NS(=O)(=O)c3ccccc3)n2)cc1,.,.,87,.,.,/
O=C(NCC(=O)c1ccccc1)OCc1ccc([N+](=O)[O-])cc1,.,67.9,.,.,.,.
CCCCCCOc1ccc(/C(C)=N/NC2=NCCN2)cc1[N+](=O)[O-],111,.,.,.,.,.
CCOC(=O)C1=C(CC)Nc2ccccc2N=C1NC(=O)c1oc2ccccc2c1C,64.4,.,.,.,.,64.5
C[C@@H](NCCCn1ccc(NC(=O)OCc2ccccc2)nc1=O)c1cccc2ccccc12,71.2,.,.,.,.,.
O=C(CCc1ccc(S(=O)(=O)NCc2ccccc2)cc1)NCc1ccco1,.,.,.,.,.,157
Cc1c(C(C)C)c(=O)n(-c2ccc(S(=O)(=O)NCc3ccccc3)cc2)n1C,.,.,83,.,.,.
CN(C)c1ccc2c(c1)[C@H]1C[C@H](CC(=O)NCc3ccc(Oc4ccccc4)cc3)O[C@H](CO)[C@H]1O2,/,/,/,/,/,.
Cc1ccc(-c2nnc(SCC(=O)N/N=C/c3ccc(C)s3)n2-c2ccccc2)cc1,65.3,.,.,.,.,.
O=C(Nc1ccc(C(F)(F)F)cc1)Nc1ccc2c(c1)[C@H]1C[C@@H](CC(=O)N3CCc4ccccc4C3)O[C@H](CO)[C@H]1O2,/,/,/,/,/,98
Fc1cccc(CN2C[C@@H]3N[C@H](C2)[C@@H]3c2ccc(-c3cccc(F)c3)cc2)c1,/,/,/,/,/,94.4
C=C1CCC[C@]2(C)C[C@H]3OC(=O)C(CN4CCCCC4CO)[C@H]3CC12 (some centres undefined),61.7,90.6,.,.,78.8,.
